ChEMBL document CHEMBL1961873, “Compounds: GSK PKIS; Assays: Nanosyn kinase panel” (2012)
Where “and” joins values, the source holds several entries; their conditions need not be identical. Identical values can stand only once.

Experiments:
[1] = target: T1, Inhibitor of nuclear factor kappa-B kinase subunit epsilon (Homo sapiens) (UniProt Q14164); conditions: at 1 µM;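 note: reported values are averaged percent inhibition figures against human IKKε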
T1 sequence (whole entry): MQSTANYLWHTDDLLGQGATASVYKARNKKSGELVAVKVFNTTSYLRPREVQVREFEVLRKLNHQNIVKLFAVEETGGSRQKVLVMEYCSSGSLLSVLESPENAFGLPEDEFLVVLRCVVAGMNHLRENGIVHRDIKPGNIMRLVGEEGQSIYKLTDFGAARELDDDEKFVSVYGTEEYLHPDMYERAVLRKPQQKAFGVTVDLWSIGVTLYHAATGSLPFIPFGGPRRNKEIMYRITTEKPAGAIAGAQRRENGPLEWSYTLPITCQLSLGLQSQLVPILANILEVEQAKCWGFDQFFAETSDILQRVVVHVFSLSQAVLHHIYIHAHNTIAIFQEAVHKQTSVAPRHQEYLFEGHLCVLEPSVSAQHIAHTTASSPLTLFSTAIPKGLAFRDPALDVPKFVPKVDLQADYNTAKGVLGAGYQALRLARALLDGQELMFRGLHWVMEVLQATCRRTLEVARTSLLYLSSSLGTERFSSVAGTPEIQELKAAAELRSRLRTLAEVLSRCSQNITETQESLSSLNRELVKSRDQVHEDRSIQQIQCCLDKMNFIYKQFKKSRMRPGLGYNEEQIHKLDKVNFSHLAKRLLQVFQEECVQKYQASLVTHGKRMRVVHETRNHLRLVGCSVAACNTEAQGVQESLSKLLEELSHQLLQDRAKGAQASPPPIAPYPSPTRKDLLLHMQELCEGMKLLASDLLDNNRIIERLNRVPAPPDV

[2] = target: T2, Serine/threonine-protein kinase Nek1 (Homo sapiens) (UniProt Q96PY6); conditions: at 0.1 µM
T2 sequence (whole entry): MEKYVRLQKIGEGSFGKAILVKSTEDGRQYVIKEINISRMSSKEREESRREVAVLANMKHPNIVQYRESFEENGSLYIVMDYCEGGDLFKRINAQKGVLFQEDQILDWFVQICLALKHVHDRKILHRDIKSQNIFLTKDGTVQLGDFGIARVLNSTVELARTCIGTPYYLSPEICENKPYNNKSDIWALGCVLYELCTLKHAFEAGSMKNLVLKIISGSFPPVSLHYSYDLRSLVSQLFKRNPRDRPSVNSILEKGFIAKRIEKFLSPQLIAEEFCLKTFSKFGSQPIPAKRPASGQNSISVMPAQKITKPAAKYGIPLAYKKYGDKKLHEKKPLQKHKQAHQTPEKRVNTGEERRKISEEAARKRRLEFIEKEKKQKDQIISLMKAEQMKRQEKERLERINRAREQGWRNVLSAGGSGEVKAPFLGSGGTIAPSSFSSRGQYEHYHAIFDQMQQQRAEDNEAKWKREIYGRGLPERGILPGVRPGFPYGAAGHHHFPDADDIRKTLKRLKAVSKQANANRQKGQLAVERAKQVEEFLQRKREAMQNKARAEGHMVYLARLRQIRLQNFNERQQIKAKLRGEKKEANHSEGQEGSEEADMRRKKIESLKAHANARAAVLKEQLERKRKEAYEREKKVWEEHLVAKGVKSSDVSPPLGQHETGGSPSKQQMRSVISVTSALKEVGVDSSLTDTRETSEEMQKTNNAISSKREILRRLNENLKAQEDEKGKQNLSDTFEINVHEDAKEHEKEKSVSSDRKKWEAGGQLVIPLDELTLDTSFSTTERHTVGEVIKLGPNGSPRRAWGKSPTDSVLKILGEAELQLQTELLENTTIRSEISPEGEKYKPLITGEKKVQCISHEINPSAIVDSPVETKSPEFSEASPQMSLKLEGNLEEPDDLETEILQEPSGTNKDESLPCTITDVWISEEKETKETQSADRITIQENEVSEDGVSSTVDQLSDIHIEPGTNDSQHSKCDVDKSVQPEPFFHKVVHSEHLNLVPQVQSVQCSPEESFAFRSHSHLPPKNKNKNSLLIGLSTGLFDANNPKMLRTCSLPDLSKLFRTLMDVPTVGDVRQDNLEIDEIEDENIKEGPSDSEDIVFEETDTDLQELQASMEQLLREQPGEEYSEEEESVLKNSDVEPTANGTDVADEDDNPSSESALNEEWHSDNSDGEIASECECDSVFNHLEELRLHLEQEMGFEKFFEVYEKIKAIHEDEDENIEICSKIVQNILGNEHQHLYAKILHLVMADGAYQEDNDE

[3] = target: T2, Serine/threonine-protein kinase Nek1 (Homo sapiens); conditions: at 1 µM
[4] = target: T3, Serine/threonine-protein kinase Nek2 (Homo sapiens) (UniProt P51955); conditions: at 0.1 µM
T3 sequence (whole entry): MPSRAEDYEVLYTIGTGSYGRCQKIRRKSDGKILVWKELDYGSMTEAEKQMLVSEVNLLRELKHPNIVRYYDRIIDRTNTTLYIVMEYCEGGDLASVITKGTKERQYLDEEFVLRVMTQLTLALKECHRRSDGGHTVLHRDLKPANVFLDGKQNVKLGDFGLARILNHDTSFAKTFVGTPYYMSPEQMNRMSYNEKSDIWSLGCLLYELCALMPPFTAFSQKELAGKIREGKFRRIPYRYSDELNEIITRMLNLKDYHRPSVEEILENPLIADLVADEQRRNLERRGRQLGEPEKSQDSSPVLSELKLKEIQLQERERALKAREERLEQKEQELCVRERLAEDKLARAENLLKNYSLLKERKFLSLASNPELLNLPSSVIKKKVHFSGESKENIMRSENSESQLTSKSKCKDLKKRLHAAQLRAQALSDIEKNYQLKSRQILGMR

[5] = target: T3, Serine/threonine-protein kinase Nek2 (Homo sapiens); conditions: at 1 µM
[6] = target: Serine/threonine-protein kinase Nek6 (Homo sapiens) (UniProt Q9HC98); conditions: at 0.1 µM
Sequence of Serine/threonine-protein kinase Nek6 (Homo sapiens) (Q9HC98 whole entry): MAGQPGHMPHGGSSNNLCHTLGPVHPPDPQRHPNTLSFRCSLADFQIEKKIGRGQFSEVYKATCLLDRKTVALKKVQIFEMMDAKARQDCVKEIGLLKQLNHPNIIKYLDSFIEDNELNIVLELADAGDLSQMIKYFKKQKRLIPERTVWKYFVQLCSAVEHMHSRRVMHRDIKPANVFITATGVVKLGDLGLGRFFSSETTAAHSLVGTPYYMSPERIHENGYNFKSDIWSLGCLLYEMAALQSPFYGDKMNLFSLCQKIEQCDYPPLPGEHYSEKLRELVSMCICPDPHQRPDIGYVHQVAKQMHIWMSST

[7] = target: Serine/threonine-protein kinase Nek6 (Homo sapiens) (UniProt Q9HC98); conditions: at 1 µM
[8] = target: Serine/threonine-protein kinase Nek7 (Homo sapiens) (UniProt Q8TDX7); conditions: at 0.1 µM
Sequence of Serine/threonine-protein kinase Nek7 (Homo sapiens) (Q8TDX7 whole entry, looked up): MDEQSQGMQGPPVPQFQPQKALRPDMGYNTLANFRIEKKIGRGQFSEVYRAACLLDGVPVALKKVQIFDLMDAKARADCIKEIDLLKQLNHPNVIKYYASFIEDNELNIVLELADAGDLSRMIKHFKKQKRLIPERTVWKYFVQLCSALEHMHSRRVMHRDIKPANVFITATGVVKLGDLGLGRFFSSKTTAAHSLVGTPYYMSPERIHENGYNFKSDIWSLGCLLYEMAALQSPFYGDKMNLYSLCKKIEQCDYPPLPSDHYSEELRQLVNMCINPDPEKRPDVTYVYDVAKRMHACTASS

[9] = target: Serine/threonine-protein kinase Nek7 (Homo sapiens) (UniProt Q8TDX7); conditions: at 1 µM
[10] = target: T4, Serine/threonine-protein kinase Nek9 (Homo sapiens) (UniProt Q8TD19); conditions: at 0.1 µM;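 note: reported value is the mean percent inhibition of NEK9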
T4 sequence (whole entry): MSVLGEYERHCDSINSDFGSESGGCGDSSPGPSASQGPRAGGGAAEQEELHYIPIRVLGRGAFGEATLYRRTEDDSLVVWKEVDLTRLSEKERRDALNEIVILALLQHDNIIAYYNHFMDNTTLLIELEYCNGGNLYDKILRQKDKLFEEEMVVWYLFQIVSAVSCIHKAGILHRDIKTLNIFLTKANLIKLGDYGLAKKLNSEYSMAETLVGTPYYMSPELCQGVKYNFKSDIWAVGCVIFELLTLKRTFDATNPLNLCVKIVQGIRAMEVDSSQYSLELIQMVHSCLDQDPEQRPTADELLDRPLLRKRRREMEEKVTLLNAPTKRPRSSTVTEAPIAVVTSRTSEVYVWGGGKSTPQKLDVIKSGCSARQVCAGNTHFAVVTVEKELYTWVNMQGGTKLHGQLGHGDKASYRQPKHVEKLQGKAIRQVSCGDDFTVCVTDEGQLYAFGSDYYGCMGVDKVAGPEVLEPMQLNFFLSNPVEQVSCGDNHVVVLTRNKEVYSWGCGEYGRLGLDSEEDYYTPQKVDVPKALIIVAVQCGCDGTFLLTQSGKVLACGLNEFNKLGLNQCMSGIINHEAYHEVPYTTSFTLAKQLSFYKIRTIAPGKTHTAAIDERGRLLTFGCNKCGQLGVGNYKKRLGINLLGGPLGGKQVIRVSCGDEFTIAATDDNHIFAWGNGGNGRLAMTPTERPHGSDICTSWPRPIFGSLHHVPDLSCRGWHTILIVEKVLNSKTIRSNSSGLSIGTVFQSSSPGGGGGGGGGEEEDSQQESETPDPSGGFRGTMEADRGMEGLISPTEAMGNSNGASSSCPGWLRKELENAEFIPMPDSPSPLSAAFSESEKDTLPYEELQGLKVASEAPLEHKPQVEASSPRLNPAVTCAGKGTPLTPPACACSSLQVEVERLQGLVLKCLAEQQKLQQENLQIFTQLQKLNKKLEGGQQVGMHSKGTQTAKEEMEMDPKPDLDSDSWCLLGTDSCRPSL

| Structure (SMILES) | inhibition [1] | inhibition [2] | inhibition [3] | inhibition [4] | inhibition [5] | inhibition [6] | inhibition [7] | inhibition [8] | inhibition [9] | inhibition [10] |
| --- | --- | --- | --- | --- | --- | --- | --- | --- | --- | --- |
| N#Cc1ccc2c(-c3ccnc(NC4CC4)n3)c(-c3ccc(F)cc3)nn2c1 | 3.7% | 0.87% | 2.03% | 2.22% | 1.83% | 1.63% | 1.52% | 1.73% | 2.38% | 3.27% |
| COc1cc(Nc2ncc(-c3ccccc3)o2)cc(OC)c1 | 10.9% | 1.83% | 4.11% | 5.36% | 5.95% | 3.13% | 1.56% | 3.14% | 5.01% | 10.4% |
| Cc1cc(O)cc(C)c1/C=C/c1cncc(C(=O)OC(C)(C)C)c1 | 91.7% | 2.47% | 4.15% | 3.29% | 2.53% | 1.87% | 2.59% | -2.32% | 3.53% | 8.55% |
| CNC(=O)c1sc(-n2cnc3cc(OC)c(OC)cc32)cc1OCc1ccccc1C(F)(F)F | 5.28% | 1.76% | 2.01% | 3.26% | 4.32% | 1.25% | 1.86% | 1.64% | -2.15% | 7.04% |
| CNC(=O)c1cncc(/C=C/c2ccccc2C)c1 | 5.71% | 2.13% | 4.28% | 4.96% | 5.88% | 1.4% | 3.73% | 1.08% | 4.03% | 3.46% |
| Fc1cccc(COc2ccc(Nc3ncncc3C#Cc3ccccc3)cc2Cl)c1 | 8.55% | 3.31% | 4.09% | 5.61% | 4.52% | 1.91% | 3.93% | 2.36% | 2.64% | 10.8% |
| Nc1ncnc2occ(-c3ccc(NC(=O)Nc4cc(C(F)(F)F)ccc4F)cc3)c12 | 11.5% and 1.35% | 4.57% and -0.38% | 34.7% and 18.1% | 1.72% and -2.9% | -2.44% and -3.79% | 2.68% and -0.01% | -0.68% and -1.16% | 2.87% and -5.06% | -8.19% and -5.1% | 5.05% and 5.01% |
| COc1ccccc1-c1cc(/C=C2\C(=O)Nc3ncc(Br)cc32)cc(Br)c1O | 12.5% | 2.67% | 0.39% | 6.8% | 6.16% | 3.44% | 0.04% | 6.5% | 3.62% | 3.73% |
| NS(=O)(=O)c1cccc(N/C=C2\C(=O)Nc3ccccc32)c1 | 14.5% | 2.63% | 4.56% | 5.64% | 4.55% | 1.86% | 1.95% | 6.51% | 4.33% | 5.97% |
| CS(=O)(=O)Nc1ccc(-c2ccc3c(NC(=O)C4CC4)n[nH]c3c2)cc1 | 2.67% | 1.54% | -3.13% | 4.81% | 3.7% | 1.17% | -2.29% | 4.35% | 2.55% | 2.89% |
| CN(c1ccc(NC(=O)NCCN2CCOCC2)cc1)c1ccnc(Nc2ccc(CS(C)(=O)=O)cc2)n1 | 95.2% | 2.09% | 4.64% | 2.52% | 1.94% | 3.82% | 3.91% | 3.06% | 3.17% | 5.2% |
| CCn1c(-c2nonc2N)nc2cncc(C(=O)NCCNC)c21 | 17.6% | 2.71% | 5.36% | 6.66% | 6.84% | -0.45% | 0.9% | 3.5% | 4.72% | 7.8% |
| OCCCNc1nccc(-c2c(-c3ccc(F)cc3)nn3cc(C(F)(F)F)ccc23)n1 | 0.15% | -0.37% | 0.3% | 2.83% | 2.24% | 4.06% | -0.92% | 2.99% | -4.27% | 7.44% |
| O=C(O[C@H]1CN[C@H](C#Cc2cc3ncnc(Nc4ccc(OCc5cccc(F)c5)c(Cl)c4)c3s2)C1)N1CCOCC1 | 9.71% | 3.33% | 4.01% | 6.18% | 8.23% | 1.15% | 2.74% | 4.68% | 3.68% | 5.79% |
| COc1ccc2ncn(-c3cc(O[C@H](C)c4ccccc4C(F)(F)F)c(C(N)=O)s3)c2c1 | 1.28% | 8.29% | 43% | 0.45% | 11.6% | 0.31% | -2.42% | 1.25% | 0.51% | 35.9% |
